# Source: PubChem (National Center for Advancing Translational Sciences (NCATS))
# ERK AVP block – qHTS Assay for Inhibitors of the ERK Signaling Pathway using a Homogeneous Screening Assay. HEK293-V1b, vasopressin-stimulated pERK AlphaScreen. 72,000 tested, 0.99% active. Potency, µM (series often up to 57.5 µM), for inactives: top-dose activity, negative = inhibition, actives largely listed as inhibitors; also: potency is read from the fitted curve at half-maximal effect; % is scaled to controls: 0 for no effect and ±100 for the full control effect; nearly all actives have a fitted effect of over 55% in size
#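 HEK293 cells stably expressing V1b receptor, seeded overnight in 1% FBS, were treated with compounds for 30 min at 37C, then stimulated 5 min with 25 nM vasopressin; phospho-ERK read by AlphaScreen SureFire after lysis.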
# BRCT inh green – qHTS Assay for Inhibitors of BRCT-Phosphoprotein Interaction (Green Fluorophore); Breast cancer type 1 susceptibility protein (Homo sapiens), P38398; BRCA1 BRCT-phosphopeptide binding, green fluorescence polarization; Potency, µM (top dose mostly 76.9 µM), for inactives: top-dose activity change, negative = inhibition, actives largely listed as inhibitors; 75,000 tested, 0.05% active; AID 875, 2007;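 also: potency is read from the fitted curve at half-maximal effect; plate controls were peptide without protein for full effect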
# Target sequence (P38398 whole entry, looked up): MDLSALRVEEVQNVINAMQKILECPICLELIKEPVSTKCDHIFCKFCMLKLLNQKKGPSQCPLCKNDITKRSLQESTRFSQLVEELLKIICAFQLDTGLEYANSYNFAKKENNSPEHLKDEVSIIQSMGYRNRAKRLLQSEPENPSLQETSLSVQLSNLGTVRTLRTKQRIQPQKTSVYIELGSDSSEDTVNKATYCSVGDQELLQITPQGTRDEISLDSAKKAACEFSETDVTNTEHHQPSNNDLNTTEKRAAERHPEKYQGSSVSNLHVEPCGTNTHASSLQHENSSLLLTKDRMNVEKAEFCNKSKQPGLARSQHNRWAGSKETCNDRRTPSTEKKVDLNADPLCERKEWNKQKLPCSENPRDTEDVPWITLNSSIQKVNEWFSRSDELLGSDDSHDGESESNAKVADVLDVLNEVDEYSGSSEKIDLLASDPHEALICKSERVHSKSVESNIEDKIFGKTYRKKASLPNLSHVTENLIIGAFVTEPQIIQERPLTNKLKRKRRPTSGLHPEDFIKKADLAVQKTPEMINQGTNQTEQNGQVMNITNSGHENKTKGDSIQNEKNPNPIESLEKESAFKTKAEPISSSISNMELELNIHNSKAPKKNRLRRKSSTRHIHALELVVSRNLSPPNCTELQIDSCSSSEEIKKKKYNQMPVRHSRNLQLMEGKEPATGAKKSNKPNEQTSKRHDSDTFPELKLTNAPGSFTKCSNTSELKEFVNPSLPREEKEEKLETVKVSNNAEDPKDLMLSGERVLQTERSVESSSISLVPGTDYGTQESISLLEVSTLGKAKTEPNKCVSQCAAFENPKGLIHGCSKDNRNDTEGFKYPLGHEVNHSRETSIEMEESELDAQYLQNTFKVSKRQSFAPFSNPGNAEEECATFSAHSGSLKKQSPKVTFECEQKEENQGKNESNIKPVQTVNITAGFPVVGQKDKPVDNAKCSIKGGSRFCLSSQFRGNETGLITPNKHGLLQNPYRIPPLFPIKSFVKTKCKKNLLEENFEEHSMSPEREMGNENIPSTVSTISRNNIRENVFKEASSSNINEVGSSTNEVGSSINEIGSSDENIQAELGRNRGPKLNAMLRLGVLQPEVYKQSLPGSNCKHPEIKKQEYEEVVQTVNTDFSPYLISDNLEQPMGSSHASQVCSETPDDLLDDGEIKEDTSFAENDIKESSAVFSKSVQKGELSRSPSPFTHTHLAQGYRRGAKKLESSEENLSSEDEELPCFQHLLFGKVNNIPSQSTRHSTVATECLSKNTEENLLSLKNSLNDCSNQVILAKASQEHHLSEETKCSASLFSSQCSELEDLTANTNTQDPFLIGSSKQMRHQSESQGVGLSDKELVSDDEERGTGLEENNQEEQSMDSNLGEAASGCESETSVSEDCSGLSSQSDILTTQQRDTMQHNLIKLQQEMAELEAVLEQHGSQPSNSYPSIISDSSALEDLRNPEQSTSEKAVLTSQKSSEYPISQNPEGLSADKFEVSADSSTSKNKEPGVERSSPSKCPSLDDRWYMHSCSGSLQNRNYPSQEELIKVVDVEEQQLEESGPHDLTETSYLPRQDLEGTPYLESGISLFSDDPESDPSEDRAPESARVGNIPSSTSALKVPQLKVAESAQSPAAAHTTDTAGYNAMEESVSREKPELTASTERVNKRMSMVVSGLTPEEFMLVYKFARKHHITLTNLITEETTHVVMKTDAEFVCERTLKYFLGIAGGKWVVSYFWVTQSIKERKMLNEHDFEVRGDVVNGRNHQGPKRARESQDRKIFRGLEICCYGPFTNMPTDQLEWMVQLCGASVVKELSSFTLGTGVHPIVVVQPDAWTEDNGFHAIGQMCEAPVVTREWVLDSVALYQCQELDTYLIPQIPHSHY
#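 Compounds were incubated for 12 min at room temperature with a complex of 100 nM fluorescein-tagged pBACH1 decapeptide and 250 nM His-tagged BRCT protein. Buffer was phosphate pH 7.3 with EDTA, DTT and Tween 20. Disruption of binding lowers the polarization signal.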
# Pol III holo inh – qHTS Assay for Inhibitors of DNA Polymerase III Holoenzyme System; reconstituted DNA polymerase III holoenzyme replication, biochemical; Potency, µM (highest dose often 57.1 µM), for the others: top-dose activity change, negative = inhibition; 71,000 tested, 0.25% active; also: potency is read from the fitted curve at half-maximal effect; % is scaled to controls: 0 for no effect and ±100 for the full control effect
#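 Reconstituted *E. coli* holoenzyme (0.35 nM Pol III, 1 nM beta, 154 nM SSB, 2 nM primase) was preincubated with compound for 15 min at RT. Synthesis on 1.4 nM ssM13Gori ran 35 min, then was stopped with PicoGreen/EDTA and read as dsDNA fluorescence.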
# BRCT PPI red – qHTS Assay for Inhibitors of BRCT-Phosphoprotein Interaction (Red Fluorophore); Breast cancer type 1 susceptibility protein (Homo sapiens), P38398; BRCT-phosphopeptide binding, red fluorescence polarization; Potency, µM (doses to about 76.9 µM), inactives show at the top dose activity change, negative = inhibition, most hits filed as inhibitors; 75,000 tested, 0.03% active; AID 892, 2007; also: % is scaled to controls: 0 for no effect and ±100 for the full control effect
#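 Fluorescence polarization: 100 nM His-tagged BRCA1 BRCT with 100 nM TAMRA-labelled phospho-BACH1 decapeptide, phosphate buffer pH 7.3 with 150 mM NaCl, DTT, 0.01% Tween 20; 12 min RT. Binding inhibition seen as FP decrease.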
# YjeE inh – qHTS Assay for Inhibitors of YjeE. Potency, µM. AID 605, 2007. 71,000 tested, 0.05% active. purified YjeE enzyme, qHTS inhibition assay. tRNA threonylcarbamoyladenosine biosynthesis protein TsaE (Escherichia coli (strain …
#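 Fluorescence polarization of a BODIPY Texas Red–ADP probe (2 uM) bound to purified YjeE (10 uM) was read after 15 min room-temperature incubation with compounds. Loss of polarization marks inhibitors; ADP serves as titrated control.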
# An asterisk follows results filed as active; i = inactive; ? = inconclusive; . = no result given; [ ] = remark or other dose. Hits are enriched below; roughly 1.2% of the tested compounds scored in any of these assays. Calls follow the shape of the dose curve; as a rule, active = well fitted curve in the direction sought with a large enough effect; inconclusive = small, poorly fitted or top-dose-only effect, or another doubt; inactive = no such curve, though single readings can be large; an effect the other way counts as inactive or inconclusive.
SMILES,ERK AVP block,BRCT inh green,Pol III holo inh,BRCT PPI red,YjeE inh
CN(C)CCOc1nc(-c2ccccc2)nc2c1oc1ccccc12,2.9%,2.8%,25.1µM*,-0.2%,i
CO[C@@H]1COC(=O)C/C=C\[C@@H](C)[C@@H]2C=C[C@H](O)[C@@H](COC(=O)CCC[C@H]1C)O2,1.9%[11.5 µM],-0.8%[15.4 µM],.,1.2%[15.4 µM],.
CSc1nc(N)c2ncn([C@H]3O[C@H](COP(=O)(O)OP(=O)(O)O)[C@@H](O)[C@@H]3O)c2n1,5.8%,-2.2%,-3.0%,-1.1%,50.1µM*
Cc1c(C(=O)OCC2CCCO2)[nH]c2c1C(=O)CC(c1ccc(N(C)C)cc1)C2 (configuration not stated),25.1µM*,-0.2%,4.8%,-0.7%,i
CCOC(=O)CCN1C(=O)[C@H]2[C@H]3[C@H](O)[C@H](O)C/C(=N/OC/C=C(\C)CCC=C(C)C)[C@H]3CC[C@@H]2C1=O,20.7%[11.5 µM],2.8%[15.4 µM],.,0.8%[15.4 µM],.
COc1cccc(C(=O)N(Cc2cc3cc(C)ccc3[nH]c2=O)CC2CCCO2)c1 (configuration not stated),?,2.9%,-2.1%,-0.7%,i
Clc1ccc(-n2ncc3c(NCC4CCCO4)ncnc32)cc1 (configuration not stated),.,3.7%,2.2%,0.5%,i
O=C(COc1ccc(Br)cc1CO)Nc1ccc(F)cc1,39.8µM*,0.3%,-1.5%,-1.4%,i
CC1(C)O[C@@H]2C[C@H]3[C@H]4C[C@H](F)C5=CC(=O)C=C[C@@]5(C)[C@@H]4[C@H](O)C[C@]3(C)[C@]2(C(=O)CO)O1,7.6%[25.7 µM],-2.8%[34.4 µM],-5.8%[25.6 µM],-0.3%[34.4 µM],i
COc1ccc2c(c1)OC/C(=C/c1ccc(OC)c(OC)c1)C2=O,15.8µM*,2.7%,.,-0.8%,.
CC1(C)CC(=O)c2cnn(-c3nc4ccccc4[nH]3)c2C1,-18.3%,-1.1%,-3.8%,-0.7%,i
CSCCC=O,12.4%,-3.2%,-3.0%,1.6%,i
CS(=O)(=O)N1CCC2(CCCN(Cc3ccc(C#N)cc3)C2)CC1,2.7%,-2.3%,6.8%,-0.6%,i
Cc1ccc(-c2nc3s/c(=C\c4ccco4)c(=O)n3n2)cc1,19.2%,3.1%,-2.6%,-0.7%,i
Cc1csc(NC(=O)CSc2nc3ccccc3c(=O)[nH]2)n1,-7.8%,1.0%,-5.6%,0.8%,i
COc1ccccc1N1CCN(C(=O)COc2ccc(Cl)cc2)CC1,31.6µM*,-1.1%,-2.3%,-1.4%,i
COc1cccc2c1C(=N)c1c(O)c3c(c(O)c1C2=O)C[C@](O)(C(C)=O)C[C@@H]3O[C@H]1C[C@H](N)[C@@H](O)[C@H](C)O1,-18.5%[11.5 µM],-0.5%[15.4 µM],3.16µM*,-1.7%[15.4 µM],i
c1csc(CNc2ncncc2-c2ccc3c(c2)OCO3)c1,6.31µM*,2.8%,-13.2%,-2.0%,i
